From PubChem BioAssay AID1159580 (chemical genetic matrix, 2015)
Among all 5,500 compounds or so, about 2,000 (36%) were called active. Not shown: some 18% with an inconclusive outcome. No stated cut-off is given here; in the data, active means normalized growth mostly below about 0.91 (no sharp cut-off); inconclusive means no clear call, values can overlap the other calls; inactive means mostly above about 0.92. The list shows a part of the results.

Test: chemical genetic growth profiling, strain panel (AID 1159580);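 further: tested at 20 µM; growth read once vehicle control cultures reached saturation at 30 °C; 1 = growth at the plate median or of vehicle wells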
Conditions: growth OD

Measured: normalized growth

CC(=O)Nc1cccc(O)c1
inactive: S. cerevisiae deletion strains, locus YJL187C, strain SWE1, stronger effect = lower value 1.02 | S. cerevisiae deletion strains, locus YJR043C, strain POL32, stronger effect = lower value 0.999 | S. cerevisiae deletion strains, locus YJR075W, strain HOC1, stronger effect = lower value 1.01 | S. cerevisiae deletion strains, locus YKL009W, strain mrt4, stronger effect = lower value 0.973 | S. cerevisiae deletion strains, locus YKL068W, stronger effect = lower value 0.989 | S. cerevisiae deletion strains, locus YKL085W, strain MDH1 (second series), stronger effect = lower value 1.01 | S. cerevisiae deletion strains, locus YKL085W, strain MDH1, stronger effect = lower value 1.01 | S. cerevisiae deletion strains, locus YKL160W, strain elf1, stronger effect = lower value 1.05 | S. cerevisiae deletion strains, locus YKL190W, strain CNB1, stronger effect = lower value 1 | S. cerevisiae deletion strains, locus YKR001C, strain vps1, stronger effect = lower value 0.991 | S. cerevisiae deletion strains, locus YKR026C, strain gcn3, stronger effect = lower value 1.01 | S. cerevisiae deletion strains, locus YKR091W, strain srl3, stronger effect = lower value 1.01 | S. cerevisiae deletion strains, locus YLL001W, strain dnm1, stronger effect = lower value 0.995 | S. cerevisiae deletion strains, locus YLL026W, stronger effect = lower value 1.03 | S. cerevisiae deletion strains, locus YLL041C, strain sdh2, stronger effect = lower value 1.03 | S. cerevisiae deletion strains, locus YLR027C, strain aat2, stronger effect = lower value 1.01 | S. cerevisiae deletion strains, locus YLR039C, strain RIC1, stronger effect = lower value 1 | S. cerevisiae deletion strains, locus YLR058C, strain SHM2, stronger effect = lower value 1.01 | S. cerevisiae deletion strains, locus YLR102C, strain apc9, stronger effect = lower value 1.01 | S. cerevisiae deletion strains, locus YLR221C, strain rsa3, stronger effect = lower value 0.972 | S. cerevisiae deletion strains, locus YLR258W, strain gsy2, stronger effect = lower value 1.04 | S. cerevisiae deletion strains, locus YLR262C, strain YPT6 (second series), stronger effect = lower value 1.01 | S. cerevisiae deletion strains, locus YLR262C, strain YPT6, stronger effect = lower value 1.02 | S. cerevisiae deletion strains, locus YLR268W, strain sec22, stronger effect = lower value 0.986 | S. cerevisiae deletion strains, locus YLR320W, strain mms22, stronger effect = lower value 0.957 | S. cerevisiae deletion strains, locus YLR330W, strain CHS5, stronger effect = lower value 1.01 | S. cerevisiae deletion strains, locus YLR342W, strain FKS1 (second series), stronger effect = lower value 1 | S. cerevisiae deletion strains, locus YLR342W, strain FKS1, stronger effect = lower value 1.04 | S. cerevisiae deletion strains, locus YLR357W, strain rsc2, stronger effect = lower value 1.04 | S. cerevisiae deletion strains, locus YLR370C, strain arc18, stronger effect = lower value 1.03 | S. cerevisiae deletion strains, locus YLR371W, strain rom2, stronger effect = lower value 0.999 | S. cerevisiae deletion strains, locus YLR384C, strain iki3, stronger effect = lower value 1.02 | S. cerevisiae deletion strains, locus YLR418C, strain cdc73, stronger effect = lower value 0.996 | S. cerevisiae deletion strains, locus YML016C, strain PPZ1, stronger effect = lower value 1.01 | S. cerevisiae deletion strains, locus YML032C, strain rad52, stronger effect = lower value 0.995 | S. cerevisiae deletion strains, locus YML120C, strain ndi1, stronger effect = lower value 0.972 | S. cerevisiae deletion strains, locus YML124C, strain tub3, stronger effect = lower value 0.986 | S. cerevisiae deletion strains, locus YMR058W, strain fet3, stronger effect = lower value 1.02 | S. cerevisiae deletion strains, locus YMR078C, strain ctf18, stronger effect = lower value 0.989 | S. cerevisiae deletion strains, locus YMR125W, strain sto1, stronger effect = lower value 1.03 | S. cerevisiae deletion strains, locus YMR129W, stronger effect = lower value 0.998 | S. cerevisiae deletion strains, locus YMR205C, strain PFK2, stronger effect = lower value 0.991 | S. cerevisiae deletion strains, locus YMR223W, strain ubp8, stronger effect = lower value 1 | S. cerevisiae deletion strains, locus YMR231W, strain pep5, stronger effect = lower value 1 | S. cerevisiae deletion strains, locus YMR263W, strain SAP30, stronger effect = lower value 1.01 | S. cerevisiae deletion strains, locus YMR307W, strain GAS1, stronger effect = lower value 1 | S. cerevisiae deletion strains, locus YNL067W, strain RPL9B, stronger effect = lower value 1.01 | S. cerevisiae deletion strains, locus YNL071W, strain lat1, stronger effect = lower value 1.01 | S. cerevisiae deletion strains, locus YNL153C, strain GIM3, stronger effect = lower value 1.02 | S. cerevisiae deletion strains, locus YNL209W, strain ssb2, stronger effect = lower value 1.02 | S. cerevisiae deletion strains, locus YNL233W, strain BNI4, stronger effect = lower value 1.02 | S. cerevisiae deletion strains, locus YNL248C, strain rpa49, stronger effect = lower value 1.07 | S. cerevisiae deletion strains, locus YNL250W, strain rad50, stronger effect = lower value 0.995 | S. cerevisiae deletion strains, locus YNL271C, strain bni1, stronger effect = lower value 0.993 | S. cerevisiae deletion strains, locus YNL298W, strain CLA4, stronger effect = lower value 0.978 | S. cerevisiae deletion strains, locus YNL307C, strain MCK1, stronger effect = lower value 1.01 | S. cerevisiae deletion strains, locus YNL322C, strain KRE1 (second series), stronger effect = lower value 1.05 | S. cerevisiae deletion strains, locus YNL322C, strain KRE1, stronger effect = lower value 1 | S. cerevisiae deletion strains, locus YNR049C, strain mso1, stronger effect = lower value 1.01 | S. cerevisiae deletion strains, locus YNR052C, strain pop2, stronger effect = lower value 1 | S. cerevisiae deletion strains, locus YOL006C, strain TOP1, stronger effect = lower value 1.03 | S. cerevisiae deletion strains, locus YOL012C, strain htz1 0.695 | S. cerevisiae deletion strains, locus YOL147C, strain pex11, stronger effect = lower value 0.99 | S. cerevisiae deletion strains, locus YOR001W, strain rrp6, stronger effect = lower value 0.952 | S. cerevisiae deletion strains, locus YOR061W, strain CKA2, stronger effect = lower value 1 | S. cerevisiae deletion strains, locus YOR069W, strain VPS5, stronger effect = lower value 1 | S. cerevisiae deletion strains, locus YOR070C, strain gyp1, stronger effect = lower value 1.02 | S. cerevisiae deletion strains, locus YOR080W, strain dia2, stronger effect = lower value 1.02 | S. cerevisiae deletion strains, locus YOR083W, strain WHI5, stronger effect = lower value 0.997 | S. cerevisiae deletion strains, locus YOR106W, strain vam3, stronger effect = lower value 1.05 | S. cerevisiae deletion strains, locus YOR136W, strain idh2, stronger effect = lower value 0.995 | S. cerevisiae deletion strains, locus YOR144C, strain elg1, stronger effect = lower value 0.993 | S. cerevisiae deletion strains, locus YOR184W, strain ser1, stronger effect = lower value 1 | S. cerevisiae deletion strains, locus YOR265W, strain rbl2, stronger effect = lower value 1.01 | S. cerevisiae deletion strains, locus YOR270C, strain vph1, stronger effect = lower value 1.05 | S. cerevisiae deletion strains, locus YOR290C, strain snf2, stronger effect = lower value 1.05 | S. cerevisiae deletion strains, locus YOR316C, strain cot1, stronger effect = lower value 0.991 | S. cerevisiae deletion strains, locus YPL051W, strain arl3, stronger effect = lower value 1.04 | S. cerevisiae deletion strains, locus YPL055C, strain LGE1, stronger effect = lower value 1.01 | S. cerevisiae deletion strains, locus YPL078C, strain atp4, stronger effect = lower value 1.04 | S. cerevisiae deletion strains, locus YPL106C, strain sse1, stronger effect = lower value 1.01 | S. cerevisiae deletion strains, locus YPL240C, strain hsp82, stronger effect = lower value 1.01 | S. cerevisiae deletion strains, locus YPR119W, strain clb2, stronger effect = lower value 1 | S. cerevisiae deletion strains, locus YPR141C, strain kar3, stronger effect = lower value 0.98 | S. cerevisiae deletion strains, locus YPR163C, strain tif3, stronger effect = lower value 0.988 | S. cerevisiae deletion strains, locus YPR167C, strain met16, stronger effect = lower value 0.997 | S. cerevisiae deletion strains, strain wtn01, stronger effect = lower value 0.995 | S. cerevisiae strains, strain wild type, stronger effect = lower value 1.01
